# Screen size: about 310,000 compounds; about 17,000 (5.5%) were called active. About 11% were inconclusive and are not listed. The list comes from a sample in which actives are over-represented; it also holds similar structures and randomly drawn compounds. A number with no mark means an inactive call. Calls come from the whole dose curve; as a rule, active = well fitted inhibition curve with a large enough effect; inconclusive = small, poorly fitted or top-dose-only effect, or effect the other way; inactive = no such curve, though single readings can be large or run the other way.
# Molecular target: Nuclear receptor ROR-gamma (Mus musculus) (UniProt P51450)
# Experiment: qHTS for inhibitors of ROR gamma transcriptional activity; note: nearly all actives have a fitted effect of over 60% in size
# Conditions: Drosophila S2 Gal4-RORgamma UAS-luciferase reporter, 20 h; series mostly up to 53.6 µM; activity change, negative = inhibition: at the top concentration
# How it was run: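 Luminescence from a UAS-regulated Photinus luciferase reporter in stably transfected Drosophila Schneider cells is measured; decreased signal marks ROR gamma inhibition. Fusion expression is induced by 700 uM copper sulfate for 20 hr.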
# % is set by controls: 0 for no effect and ±100 for the full control effect; potency is the fitted concentration of half-maximal effect.
# Nuclear receptor ROR-gamma (Mus musculus), sequence (P51450 whole entry, looked up): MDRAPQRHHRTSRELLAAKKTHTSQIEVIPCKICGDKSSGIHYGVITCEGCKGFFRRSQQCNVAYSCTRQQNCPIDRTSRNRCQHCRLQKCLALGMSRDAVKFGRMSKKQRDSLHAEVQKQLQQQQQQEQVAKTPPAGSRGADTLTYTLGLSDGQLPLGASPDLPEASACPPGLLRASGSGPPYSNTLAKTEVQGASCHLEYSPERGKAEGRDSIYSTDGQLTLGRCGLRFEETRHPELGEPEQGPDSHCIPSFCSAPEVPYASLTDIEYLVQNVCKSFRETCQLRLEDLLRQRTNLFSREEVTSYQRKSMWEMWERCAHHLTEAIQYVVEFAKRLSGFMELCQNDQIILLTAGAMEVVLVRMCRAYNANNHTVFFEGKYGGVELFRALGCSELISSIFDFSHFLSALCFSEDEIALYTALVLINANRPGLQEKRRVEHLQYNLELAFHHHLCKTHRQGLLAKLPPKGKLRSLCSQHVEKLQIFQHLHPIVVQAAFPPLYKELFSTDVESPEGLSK
SMILES,Potency,"activity change, negative = inhibition"
CCCCCOC(=O)NCCOC(=O)Nc1ccc(C(=O)OCC)cc1,–,30.1%
COCCNC(=S)Nc1cc(S(=O)(=O)N2CCOCC2)ccc1N1CCCCC1,0.891 µM (active),–
CC1CCCN(CC(=O)Nc2cc(Cl)ccc2Oc2ccccc2)C1 (configuration not stated),–,4.22%
Cc1ccc(-c2ccc(=O)n(Cc3ccc(F)cc3Cl)n2)cc1,–,-1.89%
COc1ccc(C(=O)Nc2ccccc2C(=O)N/N=C/c2ccc(O)c(OC)c2)cc1,0.199 µM (active),–
COc1ccc(/C=N/NC(=O)c2ccc(Cl)cc2)cc1COC(C)=O,–,1.99%
O=c1oc(/C=C/c2ccccc2)nc2ccccc12,–,0.954%
Cc1ccccc1CN1CCNC(=O)C1CC(=O)NCCC1=CCCCC1 (configuration not stated),–,6.29%
C/C(=N/NC(=O)c1ccc(NC(=O)c2ccc(F)cc2)cc1)c1ccccc1,–,-31.3%
O=C(COc1ccc(Cl)cc1)NCCS(=O)(=O)N1CCN(c2ccc(F)cc2)CC1,–,23.4%
O=C(CNC(=O)c1ccc(-c2ccccc2)cc1)OCc1ccc(Cl)cc1,–,-13.7%
COc1ccc(NS(=O)(=O)c2cc(C(=O)Nc3ccccc3C(=O)O)ccc2C)cc1,–,25.4%
COc1ccc(C(=O)Nc2ccc(NC(=O)C(C)C)nc2)cc1,–,2.2%
O=C(c1cc2ccccc2o1)N1CCN(c2cccc(C(F)(F)F)c2)CC1,–,33.7%
Cc1cccc(-c2c(NC(=O)c3ccco3)oc3ccc(Cl)cc3c2=O)c1,–,-0.588%
COCC1CCN(C(=O)C2CCC(=O)N(CC3CCCCC3)C2)CC1 (configuration not stated),–,-17%
Cc1nnc(NC(=O)CCCOc2ccccc2)s1,–,12.3%
CC(C)C[C@H]1CN=C(Nc2ccccc2)N1CC1CCCCC1,–,-2%
Cc1cccc(NC(=O)C2CCN(C(=O)NC3CCCCC3)CC2)c1,–,-25.8%
C#CC(C)(C)NC(=O)c1cnc(-c2ccccc2)nc1-c1ccccc1,–,-14.4%
CN1C(=O)c2ccc(C(=O)Nc3ccc(Br)cn3)cc2C1=O,–,10.1%
CN(CC(=O)NCc1ccc(Cl)cc1)S(=O)(=O)c1cccs1,–,21.2%
COc1ccc(OC)c(NC(=O)c2ccc3c(c2)C(=O)N(c2ccc(OC(C)=O)cc2)C3=O)c1,–,1.31%
COc1cc2[nH]c(=O)n(CCC(=O)NC3CCN(Cc4ccccc4)CC3)c(=O)c2cc1OC,–,-7.87%
Cc1c(Br)c([N+](=O)[O-])nn1C(C)C(=O)Nc1nccs1 (configuration not stated),20 µM (active),–
O=C(CCOc1ccccc1)NCc1ccccc1,–,5.22% [at 0.365 µM]

SMILES,Potency,"activity change, negative = inhibition"
NC(=O)c1ccc(Nc2ccc3c(c2)CCC3)c([N+](=O)[O-])c1,–,37.1%
CCOc1cc(C)c(S(=O)(=O)NCc2ccccn2)cc1C,–,-29.6% [at 1.91 µM]
CN1CCN(c2ccccc2NC(=O)COc2ccc(C3CCCCC3)cc2)CC1,–,-22.9%
CC(=O)Oc1c2c(c3c(c1CC=C(C)C)O[C@@]14C(=CC5CC1C(C)(C)OC4(C/C=C(\C)C(=O)O)C5=O)C3=O)OC(C)(CCC=C(C)C)C=C2 (some centres not stated),5.62 µM (active),–
Cc1cc(NC(=O)CCN2CCN(Cc3ccccc3)CC2)ccc1Br,–,18.5%
COc1cccc(CCNC(=O)c2cccc(NC(=O)C3=C(C)OCCS3)c2)c1,–,36.7%
COc1cccc2sc(NNC(=O)c3nc4ccccc4s3)nc12,3.55 µM (active),–
COc1ccc(Cl)cc1C(=O)NNC(=S)NC1CCCC1,11.2 µM (active),–
CC(C)NC(=O)N1CCN(c2ccncc2S(=O)(=O)N2CCCCC2)CC1,–,8.85%
O=C(Cn1ncc2c3ccccc3n(Cc3ccccc3)c2c1=O)NCCCN1CCOCC1,–,-2.33%
COCCn1c(SCC(=O)N2CCCCCC2)nc2c(c1=O)SCC2,–,4.84%
CCCCc1nc2c(=O)[nH]c3ccccc3c2o1,–,5.13%
O=C(COCc1cc(-c2ccc3c(c2)OCO3)on1)N1CCN(c2cccc(Cl)c2)CC1,–,4.21%
CC(C)c1nc2cc(C(=O)NC(C)c3cnn(C)c3)ccc2o1 (configuration not stated),–,7.34%
COc1cccc(/C=C2/SC(=S)N(CC(=O)NC3C=CS(=O)(=O)C3)C2=O)c1 (configuration not stated),–,-21.1%
S=c1nc(C23CC4CC(CC(C4)C2)C3)nc2sccn12,7.94 µM (active),–
O=C(Cc1cccs1)N/N=C/c1ccc(OCc2ccccc2)cc1,–,43.6%
COc1cc(NC(=O)C2CC(c3ccccc3O)=NO2)c(OC)cc1Cl (configuration not stated),–,-40.7%
CC12CN(Cc3ccccc3)CC(C)(CN(Cc3ccccc3)C1)C2=NO,–,2.79%
CCOc1ccc(NC(=O)CC(Cc2ccc(Cl)cc2)C(=O)O)cc1 (configuration not stated),–,3.83%
CCOc1ccc(N(CC(=O)NCC2CCCO2)S(=O)(=O)c2ccc(C)cc2)cc1 (configuration not stated),–,-1.53%
COc1cccc(C(=O)NNS(=O)(=O)c2ccc(F)cc2)c1,–,3.67%
COc1ccc(Cn2c(=O)cc(C)[nH]c2=S)cc1,11.2 µM (active),–
O=C(NC(=S)N1CCN(Cc2ccccc2)CC1)c1ccccc1,1 µM (active),–
Cc1cccc(OCC(=O)Nc2ccc(C(=O)O)cc2NC(=O)COc2cccc(C)c2)c1,–,-33.8%
COC(=O)c1ccc(NC(=O)c2cc(Cl)ccc2OC)cc1,–,12.9%
